Source: PubChem BioAssay
TSG101-PTAP inh – blocks PTAP/TSG101 interaction to inhibit HIV-1 budding. AID 493005. 340,000 tested, under 10 active. Fluorescence polarization, FITC-PTAP peptide / Tsg101 binding. Potency, µM (top dose mostly 115 µM), actives largely listed as inhibitors. Q99816; active = well fitted inhibition curve with a large enough effect in the main read-out, with a control signal flat, not every such curve was filed as active; inconclusive = small, poorly fitted or top-dose-only effect, or effect the other way, or a change in a side signal; inactive = no such curve, though single readings can be large or run the other way
Target sequence (Q99816 whole entry, looked up): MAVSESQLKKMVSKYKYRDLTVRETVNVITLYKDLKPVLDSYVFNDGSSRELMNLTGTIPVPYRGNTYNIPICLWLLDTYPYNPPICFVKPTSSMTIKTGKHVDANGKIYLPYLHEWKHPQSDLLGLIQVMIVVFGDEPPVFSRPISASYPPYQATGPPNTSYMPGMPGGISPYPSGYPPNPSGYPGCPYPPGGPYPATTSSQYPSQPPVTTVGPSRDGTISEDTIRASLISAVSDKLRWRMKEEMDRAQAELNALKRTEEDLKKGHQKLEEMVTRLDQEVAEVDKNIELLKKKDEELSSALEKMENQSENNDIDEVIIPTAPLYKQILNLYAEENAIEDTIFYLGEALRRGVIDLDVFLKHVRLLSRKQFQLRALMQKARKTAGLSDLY
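Fluorescence anisotropy tracks displacement of a FITC-tagged PTAP peptide (50 nM) from the Tsg101 binding domain (10 uM), following a 20 min room-temperature incubation at pH 7.5.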
SW480 rerep – induces DNA re-replication in SW480 colon adenocarcinoma cells; SW480 DNA re-replication, Hoechst DNA content imaging, 48 h; Potency, µM (top dose mostly 46.1 µM), hits mostly activators; 340,000 compounds, 1.8% hits; AID 624297; also: nearly all actives have a fitted effect of over 55% in size
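Per well, 250 cells were exposed to pinned compound for 48 hr. Nuclear DNA was visualised with Hoechst (40 min, 37 C) and total object intensity recorded by fluorescence scanning.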
KB-V1 cytotox – kills drug-selected multidrug resistant KB-V1 cells | 400,000 compounds, 3.4% hits | KB-V1 MDR cells viability, CellTiter-Glo, 72 h | Potency, µM (highest dose often 46.1 µM), actives largely listed as cytotoxic; also: nearly all actives have a fitted effect of over 60% in size
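Drug-selected KB-V1 cells, grown in DMEM lacking phenol red with 10% FBS, receive compound titrations; after three days at 37 degrees C, surviving cell ATP is quantified by CellTiter-Glo luminescence and responses normalized and curve-fitted.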
KB-3-1 cytotox – KB-3-1 parental cell cytotoxicity. KB-3-1 viability, CellTiter-Glo ATP luminescence, 72 h. Potency, µM (top dose mostly 46.1 µM), usual class: cytotoxic. 400,000 compounds, 1.4% hits; also: nearly all actives have a fitted effect of over 60% in size
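Parental KB-3-1 viability, qHTS format: 72 h compound exposure, 37 °C; CellTiter-Glo; media-only wells and DMSO plates as controls; concentration-effect fits on corrected data.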
MCF10A rereplic – inducers of DNA re-replication in MCF 10A breast cells; AID 624296; Potency, µM (highest dose often 46.1 µM), actives largely listed as activators; 350,000 compounds, 2.9% hits; MCF 10A DNA re-replication, Hoechst nuclear intensity, 48 h; also: nearly all actives have a fitted effect of over 50% in size
RGS4 inhibitor – human RGS4 inhibition; Potency, µM (series often up to 114 µM), usual class: inhibitors; AID 504845; 390,000 compounds, 0.039% hits; Transcreener GDP fluorescence polarization, RGS4-accelerated GTP hydrolysis; also: nearly all actives have a fitted effect of over 75% in size
Target sequence (P49798 whole entry, looked up): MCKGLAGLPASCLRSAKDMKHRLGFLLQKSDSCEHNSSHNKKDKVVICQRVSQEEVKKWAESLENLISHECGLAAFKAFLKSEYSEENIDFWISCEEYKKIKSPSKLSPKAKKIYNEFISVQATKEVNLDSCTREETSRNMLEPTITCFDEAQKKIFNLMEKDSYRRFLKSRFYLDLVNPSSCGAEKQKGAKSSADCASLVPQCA
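MLSMR compounds (23 nl, pin-transferred) preincubated 10 min at room temperature with a 500nM (2x) first reagent, then RGS4 at 900nM (2x) plus Transcreener GDP mix added; fluorescence polarization (620/688 nm) read before and after 90 min at 30 °C.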
A number is an active result; – = inactive; ? = inconclusive; · = no result shown. The list is not random: actives were taken first. Their share in the collection is about 6.6%. Unless noted, calls follow the shape of the dose curve; as a rule, active = well fitted curve in the direction sought with a large enough effect; inconclusive = small, poorly fitted or top-dose-only effect, or another doubt; inactive = no such curve, though single readings can be large; an effect the other way counts as inactive or inconclusive.

SMILES | TSG101-PTAP inh | SW480 rerep | KB-V1 cytotox | KB-3-1 cytotox | MCF10A rereplic | RGS4 inhibitor
COc1ccc(NC(=O)C2CCCN2S(=O)(=O)c2ccc3c(c2)CCCC(=O)N3)cc1Cl (stereo not given) | · | · | – | – | · | –
COc1cccc(CNC(=O)C2CCC(CNS(=O)(=O)c3ccc(Br)s3)CC2)c1 (stereo not given) | · | · | – | – | · | –
Cc1ccc(S(=O)(=O)c2cnc(SC(C)C(=O)Nc3ccccc3)[nH]c2=O)cc1 (stereo not given) | · | · | – | – | · | –
COc1ccc(NC(=O)CCCNC(=O)Cn2cnc3sc4c(c3c2=O)CCCC4)c(OC)c1 | – | – | 21µM | – | – | ?
O=S(=O)(Nc1nc2ccccc2nc1Cl)c1ccccc1 | – | – | – | – | – | –
COc1cc(Cn2c3ccc(NC(=O)CCc4ccc(O)cc4)cc3c(=O)n2C)ccc1F | · | · | – | 5.8µM | · | ·
O=c1cc(O)c(Cl)c[nH]1 | · | – | · | · | – | ·
O=C(/C=C/c1ccccc1)N1CCOCC1 | – | – | ? | – | – | –
Cc1nn(C)c(C)c1NC(=O)CCl | – | – | – | 11.6µM | – | –
O=C(c1cnn2c1NC(c1ccco1)CC2C(F)(F)F)N1CCN(c2cccc(Cl)c2)CC1 (stereo not given) | – | ? | ? | ? | 7.3µM | –
Cc1nc(-n2nc(C)c(CCC(C)C)c2C)sc1C(=O)Nc1ccc(Br)cc1 | · | · | – | – | · | –
CCOC(=O)C1=C(CN(CC)Cc2ccccc2)NC(=O)NC1c1ccc(OC(C)C)cc1 (stereo not given) | · | · | ? | ? | · | –
Cn1cnc([N+](=O)[O-])c1S(=O)(=O)Oc1ccccc1 | – | 4.1µM | ? | ? | 7.3µM | –
Cc1cccc(-n2c(=O)c3ccccc3n(Cc3ccc(F)cc3)c2=O)c1 | · | · | – | – | · | –
O=C(Nc1ccccc1C(=O)NCc1ccc(Cl)cc1)c1ccco1 | – | ? | 8.2µM | – | – | –
CC(C)CCNc1ncnc2c1nnn2Cc1ccccc1Cl | – | – | 13µM | – | – | –
O=C(Nc1ccc2ccccc2c1)N1CCCN(CCOc2ccccc2)CC1 | – | – | 15µM | ? | – | –
O=C(c1ccc(Cl)cc1)c1ccc(OCC(=O)N2CCOCC2)cc1 | – | – | 18.4µM | – | – | –
O=C(CSc1nc(-c2ccccc2)cc(C(F)(F)F)n1)NCc1ccco1 | – | – | ? | ? | ? | –
CC1CC=CC2C1C(=O)N(Cc1ccccc1)C2c1ccc(-c2cc3ccccc3s2)cc1F (stereo not given) | · | · | · | · | · | –
O=c1c2ccccc2nc(/C=C/c2cc(Br)ccc2O)n1CCO | – | ? | ? | ? | 15µM | –
Cc1cccc(C(=O)NC2(C(F)(F)F)N=C(c3ccccc3)N(Cc3ccccc3)C2=O)c1 (stereo not given) | · | · | – | – | · | –
CS(=O)(=O)N(CC(=O)Nc1cc(Cl)ccc1Cl)c1ccccc1 | – | – | 16.4µM | – | – | –
C/C(=N\NC(=O)C1CCCN(S(=O)(=O)c2ccccc2)C1)c1ccccn1 (stereo not given) | – | – | ? | ? | ? | –
CCn1c(-c2ccc(N)cc2)nc2ccccc21 | – | – | – | ? | – | –
SMILES | TSG101-PTAP inh | SW480 rerep | KB-V1 cytotox | KB-3-1 cytotox | MCF10A rereplic | RGS4 inhibitor
Clc1ccc2ncc(-c3nnnn3-c3ccccc3)c(-c3ccccc3)c2c1 | – | ? | – | ? | – | –
CCOc1ccccc1NC(=S)NCCCn1ccnc1 | – | ? | ? | – | 0.58µM | –
CC(=O)Nc1ccc(NC(=O)C2CCN(S(=O)(=O)c3ccc4c(c3)CCCC(=O)N4)CC2)cc1 | · | · | – | – | · | –
O=c1[nH]c2cc3c(cc2cc1CN(Cc1cccnc1)Cc1nnnn1Cc1ccco1)OCCO3 | – | – | – | – | – | –
CCOc1ccccc1CNC(=O)c1cc2n(n1)CCCN(Cc1ccc(C)cc1)C2=O | · | · | – | – | · | –
COc1ccc(-c2cc(C(=O)Nc3cc(S(=O)(=O)N4CCOCC4)ccc3N3CCOCC3)c3ccccc3n2)cc1 | – | – | – | – | 2.3µM | –
CCc1ccc(C(=O)c2cn(CC(=O)Nc3ccc4c(c3)OCO4)c3ccc(OC)cc3c2=O)cc1 | · | · | ? | – | · | ?
Cn1c(=O)c(C(=O)COC(=O)c2cc(-c3ccco3)nc3ccccc23)c(N)n(CC2CC2)c1=O | · | 16.4µM | · | · | – | ·
O=C(Nc1cccc(Cl)c1)OCCOCCOC(=O)Nc1cccc(Cl)c1 | – | – | – | ? | 21µM | –
COc1ccc(OC)c(NC(=O)Cn2c(=O)cc(C)c3c(C)nn(-c4cccc(Cl)c4C)c32)c1 | · | · | · | · | · | –
CC(C)(C)NC(=O)COC(=O)c1ccccc1Nc1ccc(SC(F)F)cc1 | – | – | – | ? | ? | –
C=CCn1c(=N)c(C(=O)NCCCOC)cc2c(=O)n3cccc(C)c3nc21 | – | ? | – | – | 4.1µM | –
O=[N+]([O-])c1cccc(N=Nc2ccc(O)cc2O)c1 | – | 13µM | – | ? | ? | –
COc1ccc(-c2c(C#N)c(N)nc3c2CCC3)cc1 | – | 21µM | ? | – | 2.9µM | –
O=C(O)c1ccccc1-c1ccccc1C(=O)NNc1ccccc1 | – | 18µM | – | – | – | –
Cc1ccc(/C=N/NC(=O)CSc2nc3ccccc3c(=O)n2-c2ccccc2C)s1 | – | 0.52µM | 10µM | ? | – | –
COc1ccc(CNC(=O)c2cnn(-c3ccc(F)cc3)c2-n2cccc2)cc1 | · | · | ? | – | · | –
S=C(NCC1CCCCC1)Nc1ccc(Oc2ccccc2)cc1 | – | – | ? | ? | 18µM | –
Nc1ncnc2c1ncn2[C@@H]1O[C@H](CO)[C@@H](O)[C@H]1O | – | – | – | – | – | ?
COCCCNC(=O)C1CCCN(c2nn3cc(-c4ccc(C)cc4)nc3s2)C1 (stereo not given) | · | · | – | – | · | –
O=C(CSc1nc2nccnc2c(=O)n1CCc1c[nH]c2ccccc12)Nc1ccccc1 | · | · | · | · | · | –
Cc1ccc(Nc2nc(N)nc(CN3CCN(c4ccccc4)CC3)n2)cc1Cl | – | – | 16µM | – | 18µM | –
Cc1ccnc(NC(=S)N2CCN(c3ccc(Cl)cc3)CC2)c1 | · | · | – | – | · | ·
Cc1ccc2nc(/C=C/c3ccc(N(C)C)cc3)ccc2c1 | · | · | ? | – | · | ·
O=[N+]([O-])c1ccc(S(=O)(=O)CC(CN2CCCCC2)N2CCCCC2)cc1 (stereo not given) | – | – | ? | – | – | –
SMILES | TSG101-PTAP inh | SW480 rerep | KB-V1 cytotox | KB-3-1 cytotox | MCF10A rereplic | RGS4 inhibitor
CCOC(=O)CC1(C)NC(=O)c2c(C)sc(C(=O)OCC)c2N1 (stereo not given) | – | – | 16µM | – | – | –
Cc1ccc(-c2nnn(CC(=O)N(Cc3ccccc3)C(C(=O)NC3CCCC3)c3ccncc3)n2)o1 (stereo not given) | – | – | 20.6µM | – | ? | –
O=C(CSc1n[nH]c(-c2ccncc2)n1)Nc1ccccc1 | – | – | – | – | – | –
c1cc2c3c(cccc3c1)C(N1CCOCC1)=N2 | – | ? | ? | – | ? | –
O=C(Nc1nnc(C(F)(F)F)s1)c1ccc(Br)s1 | – | – | 2.9µM | 4.6µM | – | –
Cc1cc(C)c2c(c1)/C(=N/NC(=O)c1ccc(O)cc1)CCC2 | – | – | – | – | – | –
COc1ccc(-c2nnn(CC(=O)N(Cc3ccc(F)cc3)C(C(=O)NC3CCCC3)c3ccc(F)cc3)n2)cc1 (stereo not given) | – | – | ? | – | ? | –
